This is an account of results in PubChem BioAssay.

Test [1] in a line: resazurin metabolic signal in HepG2 cells – cell-based, resazurin fluorescence, 24 h, PK04 Diversity Set, profiling panel (AID 1172). Note: test concentration not given here. As to conditions: HepG2 viability, higher = more signal. (In general: Resazurin is reduced to fluorescent resorufin, in cell work by metabolically active cells.)
Test [2] is described as follows: budding yeast growth changes without added modifier – OD600, strain BY4716, 24 h, basal condition, primary screen (AID 1173). Conditions: S. cerevisiae BY4716 growth, OD600, 24 h; higher = more signal, called active from +8 up or from −8 down.
Test [3] can be described thus: viability profiling in MM1S myeloma cells – cell-based, resazurin fluorescence, basal, 24 h, PK04 Diversity Set, profiling panel (AID 1174).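 Note: MM1S multiple myeloma cell line; test concentration not given here.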 As to conditions: higher = more signal, called active from +8 up or from −8 down.
Test [4] concerns the target Dihydroorotate dehydrogenase (quinone), mitochondrial (Plasmodium falciparum (isolate 3D7)) (UniProt Q08210). Briefly: inhibition of P. falciparum DHODH – biochemical, C-terminal His tag, absorbance 600 nm, primary screen (AID 1175).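 Note: recombinant parasite enzyme with a five histidine tag at its C terminus; test concentration not given here.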 Conditions: PfDHODH enzyme, DCIP absorbance 600 nm; higher = more signal, called active from +8 up or from −8 down.
The nature of test [5]: inhibition of PAO1 biofilm formation – strain PAO1, LB-PBS medium, absorbance 600 nm, primary screen (AID 1176). Note: test concentration not given here. As to conditions: P. aeruginosa PAO1 growth/biofilm, A600, 12 h; higher = more signal.
Test [6] is described as follows: growth modulation of vineyard yeast isolate – strain RM11-1a, OD600, basal, 24 h, primary screen (AID 1177).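 Note: cultures grown under basal conditions with no added stressor; test concentration not given here.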 As to conditions: S. cerevisiae RM11-1a growth, OD600, 24 h; higher = more signal, called active from +8 up or from −8 down.
Test [7] in a line: growth of efflux-deficient E. coli DRC39 – strain DRC39, OD650, 24 h, E. coli filamentation inducers, primary screen (AID 1178).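 Note: growth measured as culture turbidity by optical density at 650 nm; test concentration not given here.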 As to conditions: E. coli DRC39 acrAB, higher = more signal, called active from +8 up or from −8 down.
A short description of test [8]: growth of efflux-deficient E. coli DRC39 – strain DRC39, OD650, 48 h, E. coli filamentation inducers, primary screen (AID 1179).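 Note: screen aims at cell division blockers that make cells filament.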 As to conditions: E. coli DRC39 delta-acrAB growth, higher = more signal, called active from +8 up or from −8 down.
Test [9] can be described thus: viability profiling in RPMI8226 myeloma cells – cell-based, resazurin fluorescence, basal, 24 h, PK04 Diversity Set, profiling panel (AID 1180).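 Note: RPMI8826 multiple myeloma cell line at 5000 cells per well; test concentration not given here.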 As to conditions: higher = more signal.
Test [10] has as its target E3 ubiquitin-protein ligase XIAP (Homo sapiens) (UniProt P98170). Briefly: small molecules binding XIAP protein – biophysical, small-molecule microarray, fluorescence 635 nm, primary screen (AID 1181).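 Note: score merges 667 nm emission and signal to noise over triplicate slides.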 As to conditions: higher = more signal.

Calls of active or inactive are those of the source. Unless noted, the rule behind the calls is not given here.

Sequence of E3 ubiquitin-protein ligase XIAP (Homo sapiens) (P98170 whole entry, looked up): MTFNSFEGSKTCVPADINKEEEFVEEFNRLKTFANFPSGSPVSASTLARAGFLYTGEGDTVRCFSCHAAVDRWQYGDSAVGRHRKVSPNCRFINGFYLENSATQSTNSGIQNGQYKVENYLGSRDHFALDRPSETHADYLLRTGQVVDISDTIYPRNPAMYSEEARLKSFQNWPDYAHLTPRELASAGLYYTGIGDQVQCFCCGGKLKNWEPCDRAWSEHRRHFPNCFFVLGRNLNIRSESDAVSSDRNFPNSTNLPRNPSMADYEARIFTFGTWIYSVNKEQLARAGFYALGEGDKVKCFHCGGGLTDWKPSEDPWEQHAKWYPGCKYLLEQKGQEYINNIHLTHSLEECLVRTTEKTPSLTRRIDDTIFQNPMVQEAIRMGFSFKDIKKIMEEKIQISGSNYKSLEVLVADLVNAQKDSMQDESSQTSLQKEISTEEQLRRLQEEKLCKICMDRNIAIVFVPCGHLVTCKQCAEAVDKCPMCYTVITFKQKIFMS
Sequence of Dihydroorotate dehydrogenase (quinone), mitochondrial (Plasmodium falciparum (isolate 3D7)) (Q08210 whole entry, looked up): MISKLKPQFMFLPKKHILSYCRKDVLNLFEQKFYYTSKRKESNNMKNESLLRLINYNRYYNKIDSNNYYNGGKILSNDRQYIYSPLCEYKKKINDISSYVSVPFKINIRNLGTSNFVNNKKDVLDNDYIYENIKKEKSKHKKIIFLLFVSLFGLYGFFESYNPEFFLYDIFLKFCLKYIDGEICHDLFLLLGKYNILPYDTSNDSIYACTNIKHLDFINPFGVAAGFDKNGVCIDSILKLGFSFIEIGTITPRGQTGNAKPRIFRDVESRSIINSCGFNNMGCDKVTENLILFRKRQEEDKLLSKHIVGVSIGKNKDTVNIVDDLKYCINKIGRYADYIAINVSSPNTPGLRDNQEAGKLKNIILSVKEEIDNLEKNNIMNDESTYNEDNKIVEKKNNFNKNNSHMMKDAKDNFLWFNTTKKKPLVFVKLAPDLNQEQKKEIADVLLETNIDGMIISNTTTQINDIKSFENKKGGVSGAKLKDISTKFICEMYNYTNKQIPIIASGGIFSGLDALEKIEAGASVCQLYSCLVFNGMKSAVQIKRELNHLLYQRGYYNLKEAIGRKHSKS

As to `COc1cc2c(cc1OC)CN(C(=O)[C@@H]1[C@H]3C(=O)O[C@H](c4ccccc4)[C@H](c4ccccc4)N3[C@H](c3ccc(O)cc3)[C@@]13C(=O)Nc1ccccc13)CC2`, the z-score in test [1] was -0.313; in test [2], -0.128 (inactive); in [3] it was 0.118 (inactive); in test [5], 0.614 (inactive); in test [6], 0.028 (inactive); in [7], 1.07 (inactive). The results for the z-score in test [8] and in test [9] were -0.4 (inactive) and 0.109, respectively. The figures for the composite z-score in test [4] and in test [10] were -0.228 (inactive) and -0.201, respectively.
Consider `CC1CC/C=C\[C@H]2OC34C=CCN(Cc5ccccc5)C(=O)[C@H]3N(CCCO)C(=O)[C@@H]4C2C(=O)O1` (stereo not given in full), for which the z-score was -0.385 in test [1]; -0.739 (inactive) in [2]; 0.0639 (inactive) in test [3]; -0.0963 (inactive) in test [5]; -0.52 (inactive) in test [6]; 1.02 (inactive) in test [7]. Besides, the z-score in test [8] was 0.568 (inactive); in [9], 0.44. For the same molecule, the composite z-score is -0.311 (inactive) in [4] and -0.176 in test [10].
On to `CC1(C)C2C=C(C(O)C3C=CC4C(=O)NC(=O)C4N3Nc3ccc(Cl)cc3Cl)C[C@@H]1C2` (stereo not given in full), for which the z-score in test [1] is -2.13; in test [2], -7.58 (inactive); in [3] it was -1.9 (inactive); in test [5], 1.55 (inactive); in test [6], 0.84 (inactive); in [7] it was -0.274 (inactive). The figures for the z-score in [8] and in test [9] were -1.08 (inactive) and -1.79, respectively. For the same molecule, the composite z-score in [4] is 0.356 (inactive); in [10], -0.0769.
With `COC(=O)[C@@]1(Cc2ccc(OC)cc2)[C@H]2c3cc(C(=O)N(C)C)n(CCc4ccccn4)c3C[C@H]2CN1C(=O)c1ccccc1`, the z-score is -1.31 in test [1]; 2.55 (inactive) in [2]; -2.34 (inactive) in [3]; 0.908 (inactive) in [5]; 1.51 (inactive) in test [6]; -1.2 (inactive) in test [7]. Besides, the z-score in test [8] was -0.655 (inactive); in test [9], -1.93. The composite z-score in [4] was -0.0595 (inactive); in test [10], 0.264.
On to `O=C1C[C@@](C(=O)NCCN2CCOCC2)(c2ccc([N+](=O)[O-])cc2)[C@@H](c2ccc(CO)cc2)N1CC12CC3CC(CC(C3)C1)C2`, for which the z-score in test [1] is -2.48; in [2], -11.2 (active); in [3], -3.17 (inactive); in test [5], 0.733 (inactive); in test [6], 1.77 (inactive); in test [7] it was -0.924 (inactive). The values for the z-score in test [8] and in test [9] were -1.66 (inactive) and -3.82, respectively. The composite z-score in [4] is -0.601 (inactive); in test [10] it was -0.182.
For `OCCCC1=CC(c2cccs2)N(Cc2cc3c(cc2Br)OCO3)CC1` (stereo not given), the z-score in test [1] was -0.429; in test [2], -2.09 (inactive); in test [3] it was -0.643 (inactive); in [5], 0.531 (inactive); in test [6] it was -0.174 (inactive); in [7] it was -0.341 (inactive). Besides, the values for the z-score in [8] and in test [9] were -0.681 (inactive) and -0.829, respectively. The values for the composite z-score in [4] and in test [10] were -0.966 (inactive) and 0.019, respectively.
Regarding `CC(CO)N1C(=O)[C@@H]2C3C(=O)OCCC/C=C\[C@H]3OC23C=CCN(C(C)(C)C)C(=O)[C@@H]13` (stereo not given in full), the z-score in test [1] was -0.181; in [2], -0.382 (inactive); in test [3] it was -0.261 (inactive); in test [5] it was 0.727 (inactive); in test [6] it was -0.0192 (inactive); in test [7], 0.855 (inactive). Also, the values for the z-score in test [8] and in test [9] were 0.956 (inactive) and -0.178, respectively. The composite z-score is -4.03 (inactive) in test [4] and 0.801 in [10].
`O=C(OCc1ccccc1)C1=CCC2c3[nH]c4ccccc4c3C(=O)C1N2S(=O)(=O)c1ccccc1[N+](=O)[O-]` (stereo not given): the z-score is -0.106 in test [1]; 1.57 (inactive) in [2]; -1.2 (inactive) in test [3]; 0.381 (inactive) in test [5]; 0.714 (inactive) in [6]; -1.04 (inactive) in test [7]. Moreover, the figures for the z-score in test [8] and in [9] were -1.43 (inactive) and -0.878, respectively. Moreover, the composite z-score was -0.386 (inactive) in test [4] and -0.113 in [10].
Turning to `COC(=O)[C@@]1(Cc2ccc(F)cc2)[C@H]2c3cc(C(=O)N4CCCC4)n(Cc4ccc(S(C)(=O)=O)cc4)c3C[C@H]2CN1C(=O)c1ccccc1`, the z-score is -0.608 in test [1]; 1.01 (inactive) in test [2]; -1.03 (inactive) in [3]; 1.09 (inactive) in test [5]; 0.458 (inactive) in test [6]; -1.12 (inactive) in test [7]. Moreover, the values for the z-score in test [8] and in test [9] were -0.704 (inactive) and -0.948, respectively. Further, the composite z-score is -0.159 (inactive) in [4] and 0.261 in [10].
With `C=C[C@H](CO[Si](CC)(CC)CC)N(Cc1ccc(OC(C)=O)c(OC)c1)S(=O)(=O)c1ccc(Br)cc1`, the z-score in [1] was -0.423; in [2] it was -0.128 (inactive); in [3], -0.649 (inactive); in [5], -0.649 (inactive); in [6], 0.292 (inactive); in test [7] it was 0.93 (inactive). Also, the z-score is 1.67 (inactive) in [8] and -3.37 in test [9]. The composite z-score is -1.38 (inactive) in test [4] and 0.0487 in [10].
With `C[N+](C)(C)CCCCNC(=O)[C@H]1C[C@H]2C(=O)N3CCC[C@H]3C(=O)N2[C@H]1c1cccc(OCCO)c1`, the z-score in test [1] was -2.49; in test [2], 1.43 (inactive); in test [3] it was -1.12 (inactive); in test [5] it was 0.628 (inactive); in test [6] it was 0.647 (inactive); in test [7], 0.66 (inactive). Further, the z-score in test [8] is 0.629 (inactive); in [9], -0.951. Moreover, the composite z-score in [4] is -30.8 (active); in test [10], 0.261.
For the molecule `O=C(c1ccccc1)N1Cc2ccccc2C[C@@]2(COC(c3ccc(OCCCO)cc3)=N2)C1=O`, the z-score in [1] was 1.05; in test [2] it was -0.264 (inactive); in test [3], 0.26 (inactive); in [5], 0.248 (inactive); in [6] it was 2.02 (inactive); in [7] it was -0.0674 (inactive). The z-score in test [8] is -0.564 (inactive); in test [9] it was 0.263. Also, the composite z-score was 0.574 (inactive) in test [4] and -0.231 in test [10].
